# Screening results (PubChem BioAssay)
# An excerpt weighted towards active compounds, which were near 7.8% of everything screened.
# Shh pathway inh: blocks Sonic Hedgehog signaling; Shh-LIGHT2 Gli-luciferase reporter, 30 h; inhibition, % (test concentration not listed); hit rate 2.1% among 22,000; AID 2313;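 active = mean inhibition across valid replicates above about 65%, limit read from the data; inconclusive = mean under the limit, yet half or more replicates past it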;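 also: pathway switched on by Shh-conditioned medium diluted 1 in 25 in low serum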
# MITF inh: MITF inhibition. TRPM1 promoter luciferase, luminescence, 24 h. AID 2240. hit rate 0.28% among 37,000. inhibition, % (concentration not given with the values); in the data active = inhibition above about 85%; inconclusive = no clear call, values can overlap the other calls; inactive = below about 68%;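 also: human melanocyte line stably carrying TRPM1 promoter luciferase reporter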
# NOMO-1 viab: STK33 inhibitor candidate reducing NOMO-1 cell viability. hit rate 7.5% among 37,000. AID 2330. inhibition, % (no concentration beside the values). NOMO-1 AML viability, CellTiter-Glo luminescence, 72 h; in the data active = inhibition above about 80%; inconclusive = no clear call, values can overlap the other calls
# * = called active by the depositor; ? = inconclusive; · = no result shown.
SMILES,Shh pathway inh,MITF inh,NOMO-1 viab
C[C@H]1CN([C@@H](C)CO)C(=O)c2cccc(NC(=O)Nc3ccccc3)c2O[C@@H]1CN(C)Cc1ccccc1,-21.9,-15.5,35.7
COc1ccc(CN(C)C[C@H]2Oc3ccc(NC(=O)Nc4ccc(C(F)(F)F)cc4)cc3CC(=O)N([C@H](C)CO)C[C@H]2C)cc1,12.4,52.1,127.0*
COc1ccc(CN(C)C[C@H]2OCCCC[C@@H](C)Oc3ccc(NS(=O)(=O)c4ccc(C)cc4)cc3C(=O)N([C@H](C)CO)C[C@@H]2C)cc1,65.0*,0.7,22.2
COc1ccc(C(C)C)cc1S(=O)(=O)n1nnc2ccccc21,·,-5.6,-2.4
COc1cc(NC(=O)COc2ccc(Cl)cc2Cl)ccc1NC(=O)c1ccccc1Cl,·,-6.6,38.9
C[C@H](CO)N1C[C@H](C)[C@H](CN(C)Cc2ccc3c(c2)OCO3)Oc2ccc(NC(=O)Nc3cccc4ccccc34)cc2C1=O,·,0.4,97.8*
C[C@@H]1CN([C@H](C)CO)C(=O)c2cccc(NC(=O)NC3CCCCC3)c2O[C@H]1CN(C)Cc1ccc(Oc2ccccc2)cc1,-34.7,73.3,114.2*
C[C@@H]1CN([C@@H](C)CO)C(=O)c2cccc(NC(=O)Nc3ccc(C(F)(F)F)cc3)c2O[C@@H]1CN(C)Cc1ccc(-c2ccccc2)cc1,·,7.8,125.0*
C[C@H](CO)N1C[C@H](C)[C@H](CN(C)Cc2ccc(Cl)c(Cl)c2)Oc2ccc(NC(=O)Nc3cccc4ccccc34)cc2C1=O,·,21.8,16.9
C[C@H]1CN([C@@H](C)CO)C(=O)Cc2cc(NC(=O)Nc3ccc4c(c3)OCO4)ccc2O[C@H]1CN(C)S(=O)(=O)c1ccccc1,-27.6,29.0,128.1*
COc1ccc2nc(SCC3=CC(C)(C)N(C(C)=O)c4ccccc43)nc(C)c2c1,·,3.9,33.8
Cc1ccc(S(=O)(=O)Nc2ccc3c(c2)C(=O)N([C@H](C)CO)C[C@H](C)[C@H](CN(C)C(=O)Nc2ccc(C(F)(F)F)cc2)OCCCC[C@@H](C)O3)cc1,37.7,22.2,114.3*
Cc1oc2c(c1C(=O)N1CCC(C)CC1)C(=O)c1ccccc1C2=O,59.0,85.0*,113.1*
Cc1ccc(S(=O)(=O)Nc2cccc3c2O[C@H](CN(C)CC2CCCCC2)[C@@H](C)CN([C@@H](C)CO)C3=O)cc1,-6.6,-1.2,-9.4
COc1ccc(NC(=O)Nc2ccc3c(c2)CC(=O)N([C@@H](C)CO)C[C@H](C)[C@@H](CN(C)S(=O)(=O)c2ccc(C)cc2)O3)cc1,·,-1.3,23.8
C[C@@H]1CN([C@@H](C)CO)C(=O)c2cc(NS(=O)(=O)c3ccc(Cl)cc3)ccc2O[C@H]1CN(C)S(=O)(=O)c1ccccc1,29.9,22.9,11.4
c1ccc(-c2nnc(SCc3nc4ccccc4[nH]3)n2C2CCCCC2)cc1,·,-10.5,23.5
C[C@@H]1CCCCO[C@H](CN(C)S(=O)(=O)c2ccc(F)cc2)[C@@H](C)CN([C@H](C)CO)C(=O)c2cc(NS(=O)(=O)c3ccc(F)cc3)ccc2O1,-28.0,18.3,24.1
Cc1noc(C)c1NC(=O)Nc1ccc2c(c1)C(=O)N([C@H](C)CO)C[C@H](C)[C@H](CN(C)C(=O)Nc1c(C)noc1C)OCCCC[C@@H](C)O2,·,1.5,6.0
Cc1c(Br)c(C(F)(F)F)nn1CC(=O)Nc1cc(O)cc([N+](=O)[O-])c1,·,31.5,52.8
COc1ccc(OC)c(NC(=O)C2=C(C)NC(=S)NC2c2ccc(OC)cc2OC)c1 (configuration not stated),·,-15.6,38.4
CCC(=O)Nc1ccc(Cl)c(NC(=O)COc2cc(C)cc(C)c2)c1,·,5.8,0.7
Cc1nnc(SCC(=O)Nc2cc(Cl)cc(Cl)c2)n1-c1ccccc1,·,-4.0,6.2
Cc1nnc(SCC(=O)Nc2cccc(Cl)c2Cl)n1-c1ccc(F)cc1,·,-8.2,30.6
COc1ccc(CCC(=O)O)c(O)c1,-20.7,-13.8,-5.5
SMILES,Shh pathway inh,MITF inh,NOMO-1 viab
C[C@@H]1CN([C@H](C)CO)C(=O)c2cc(NC(=O)CCCCCC(=O)Nc3ccccc3N)ccc2O[C@H]1CN(C)S(=O)(=O)c1ccc(Cl)cc1,·,8.8,16.3
Cc1ccc(S(=O)(=O)Nc2ccc3c(c2)CC(=O)N([C@@H](C)CO)C[C@H](C)[C@@H](CN(C)C(=O)Nc2ccccc2)O3)cc1,-14.7,-8.0,21.6
CNC[C@@H]1Oc2c(NC(=O)c3nc4ccccc4s3)cccc2C(=O)N([C@H](C)CO)C[C@H]1C,-7.8,2.4,37.0
C[C@@H]1CN([C@H](C)CO)C(=O)c2cc(NC(=O)c3ccncc3)ccc2O[C@@H]1CN(C)Cc1ccc(Oc2ccccc2)cc1,31.2,-15.2,21.6
COc1ccccc1OCc1nc(-c2ccccc2)cs1,-35.1,-12.3,33.5
Cc1ccc(S(=O)(=O)Nc2ccc3c(c2)C(=O)N([C@H](C)CO)C[C@H](C)[C@@H](CN(C)Cc2ccc(C(=O)Nc4ccccc4N)cc2)O3)cc1,·,-0.8,27.0
COC(=O)C1=C2C(=O)c3c(O)cc(CO)cc3OC2C(O)C=C1 (configuration not stated),45.4,19.0,107.8*
CSC1=N/C(=C\c2ccccc2C)C(=O)S1,-31.6,-3.9,55.8
COc1ccc(OC(C)C(=O)Nc2cc(OC)cc(OC)c2)cc1 (configuration not stated),·,-5.4,35.6
Cc1ccc(S(=O)(=O)Nc2ccc3c(c2)CC(=O)N([C@@H](C)CO)C[C@H](C)[C@@H](CN(C)Cc2ccccc2)O3)cc1,-5.7,-2.2,90.6*
COc1ccc(NC(=O)Nc2ccc3c(c2)CC(=O)N([C@H](C)CO)C[C@@H](C)[C@H](CN(C)Cc2ccc(C(F)(F)F)cc2)O3)cc1,-33.2,4.9,112.7*
COc1ccc(S(=O)(=O)Nc2ccc3c(c2)C(=O)N([C@H](C)CO)C[C@H](C)[C@@H](CN(C)S(=O)(=O)c2ccc(C)cc2)O3)cc1,·,-5.4,-2.6
COc1ccc(NC(=O)N(C)C[C@@H]2Oc3ccc(NC(=O)NC4CCCCC4)cc3C(=O)N([C@H](C)CO)C[C@@H]2C)cc1,-17.3,-1.3,3.8
COc1ccc(CN(C)C[C@H]2OCCCC[C@@H](C)Oc3ccc(NC(=O)c4ccncc4)cc3C(=O)N([C@H](C)CO)C[C@@H]2C)cc1,-7.3,-11.4,-9.9
Cc1noc(C)c1C(=O)NCCCn1ccnc1,·,-9.8,-4.5
C[C@@H]1CCCCO[C@H](CN(C)Cc2ccc(Cl)c(Cl)c2)[C@@H](C)CN([C@H](C)CO)C(=O)c2cc(NC(=O)CCCCCC(=O)Nc3ccccc3N)ccc2O1,·,12.6,125.7*
C[C@H]1CN([C@@H](C)CO)C(=O)c2cc(NS(=O)(=O)c3ccccc3)ccc2O[C@H]1CN(C)Cc1ccc(C(F)(F)F)cc1,·,-3.9,32.8
C[C@@H]1CN([C@@H](C)CO)C(=O)c2cccc(NC(=O)Nc3ccc(C(F)(F)F)cc3)c2O[C@H]1CN(C)Cc1ccc2c(c1)OCO2,5.8,65.8,84.8*
COc1ccc(NC(=O)Nc2ccc3c(c2)CC(=O)N([C@@H](C)CO)C[C@H](C)[C@H](CN(C)S(=O)(=O)c2ccc(Cl)cc2)O3)cc1,15.2,36.5,112.5*
CC(C)NC(=O)N(C)C[C@H]1Oc2ccc(NC(=O)C3CCCCC3)cc2C(=O)N([C@@H](C)CO)C[C@H]1C,-1.4,-5.6,-9.2
C[C@H](CO)N1C[C@H](C)[C@@H](CN(C)Cc2ccccc2)Oc2c(NC(=O)Nc3ccc4c(c3)OCO4)cccc2C1=O,-12.8,-13.7,61.0
C[C@@H]1CCCCO[C@@H](CN(C)Cc2ccc(Cl)c(Cl)c2)[C@@H](C)CN([C@H](C)CO)C(=O)c2cc(NC(=O)Cc3ccccc3)ccc2O1,·,58.8,102.0*
C[C@H]1CN([C@@H](C)CO)C(=O)Cc2cc(NC(=O)Nc3cccc4ccccc34)ccc2O[C@@H]1CN(C)Cc1ccc(Cl)c(Cl)c1,-2.1,16.4,108.3*
